These results are taken from PubChem BioAssay AID1851 (National Center for Advancing Translational Sciences (NCATS), 2009).

About 5,700 (36%) of roughly 16,000 compounds were called active. Roughly 24% stayed inconclusive and do not appear here. The list shows a part of the results. A number with no mark means an inactive call. The call rests on the fitted dose curve; in most records, active means well fitted curve in the direction sought with a large enough effect; inconclusive means small, poorly fitted or top-dose-only effect, or effect the other way; inactive means no such curve, though single readings can be large or run the other way.

In general, AC50 refers to the concentration giving half of the maximal activity seen.
On the % scale 0 is the no-effect control and ±100 the full control effect.

Chain of Cytochrome P450 1A2 (Homo sapiens) (P05177 whole entry, looked up): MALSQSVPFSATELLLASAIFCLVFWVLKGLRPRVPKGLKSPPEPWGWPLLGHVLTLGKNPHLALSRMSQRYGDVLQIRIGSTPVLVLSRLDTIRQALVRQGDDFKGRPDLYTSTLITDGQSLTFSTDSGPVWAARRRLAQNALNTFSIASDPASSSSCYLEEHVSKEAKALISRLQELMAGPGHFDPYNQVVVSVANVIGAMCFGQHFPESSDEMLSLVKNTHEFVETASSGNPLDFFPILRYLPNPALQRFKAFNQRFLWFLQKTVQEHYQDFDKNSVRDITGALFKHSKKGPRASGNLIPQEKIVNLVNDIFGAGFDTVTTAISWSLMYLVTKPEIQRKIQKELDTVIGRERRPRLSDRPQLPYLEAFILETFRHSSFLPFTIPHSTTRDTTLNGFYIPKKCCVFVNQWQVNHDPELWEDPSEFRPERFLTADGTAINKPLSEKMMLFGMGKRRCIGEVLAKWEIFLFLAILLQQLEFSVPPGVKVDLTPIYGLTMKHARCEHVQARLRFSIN

This assay concerns the target Cytochrome P450 1A2 (Homo sapiens) (UniProt P05177). Description: Cytochrome panel assay with activity outcomes. The conditions noted are these: recombinant CYP, pro-luciferin dealkylation, luminescence, p450-cyp1a2; series mostly up to 57.1 µM.
As for `O=C(Nc1cccc(OC(=O)c2cccnc2)c1)c1cccnc1`, the AC50 is 7.08 µM (active). In the case of `COc1ccc(NC(=O)N2CCCC3(CCN(C(=O)c4cccc(F)c4)CC3)C2)cc1`, the AC50 entry was “inactive”. Consider `COC(=O)Nc1nc2ccc(C(=O)c3cccs3)cc2[nH]1`, for which the AC50 was 0.794 µM (active). Turning to `N#Cc1cccc(C(c2nnnn2C2CCCC2)N2CCCCCC2)c1` (centres undefined), the AC50 entry was “inactive”. The same measure, in the same setting: in the case of `Cn1c(=O)c2cc(S(=O)(=O)NCCC(=O)NCc3ccccc3Cl)ccc2n(C)c1=O` it was “inactive”; in that of `CC[C@H]1C(=O)OC[C@H]1Cc1cncn1C`, “inactive”; in that of `CCCCC(=O)Nc1ccc(C(=O)NNC(=O)CCc2ccccc2)cc1`, “inactive”.

For the molecule `COc1ccccc1-c1cc(NCc2cccc(C)c2)ncn1`, the AC50 is 1.58 µM (active). Still for that read-out and setting: with `CCn1nc(C)c(NC(=O)/C=C/c2cnn(C)c2C)c1C` the entry was “inactive”. Consider `COc1ccc(C(=O)Nc2scc(-c3ccc(Cl)cc3Cl)c2C(N)=O)cc1`, for which the AC50 is 0.447 µM (active). `Cc1cc(CN2CCCCC2)c(O)c(CN2CCCCC2)c1`: the activity, negative = inhibition is -18.8% [at 2.29 µM]. As to `COCCn1c(=O)c(-c2cccc(Cl)c2)nc2cncnc21`, the AC50 was 0.631 µM (active).

As to `CCCCN1C(=O)NC(NC(=O)c2ccco2)(C(F)(F)F)C1=O` (centres undefined), the AC50 entry was “inactive”. On to `COc1ccc(-n2c(=O)c(-c3cccs3)nc3cnc(OC)nc32)cc1`, for which the AC50 was 5.01 µM (active). In the case of `COC(=O)[C@@H]1C[C@H]1[C@@H](NC(=O)c1cnccn1)c1ccccc1`, the AC50 was 12.6 µM (active).

As to `CCCCNC(=O)C1C2C=CC3(CN(Cc4ccccc4Cl)C(=O)C13)O2` (centres undefined), the AC50 result was “inactive”.

On to `COc1cc(C=O)ccc1OCCCOc1ccccc1C(=O)O`, for which the AC50 result was “inactive”. Same read-out and setting: in the case of `Cn1c(CNS(=O)(=O)c2ccc(F)cc2)n[nH]c1=S` it was “inactive”; in that of `Cc1ccc(SCc2ccc(C(=O)Nc3cc([N+](=O)[O-])ccc3C)cc2)cc1`, “inactive”; in that of `COCCn1c(=O)cnc2cnc(Oc3ccccc3)nc21`, 15.8 µM (active).

For the molecule `Nc1ccc(S(=O)(=O)Nc2ncccn2)cc1`, the AC50 entry is “inactive”.

On to `CSC(N)=NCCC[C@@H](N)C(=O)O`, for which the AC50 result is “inactive”. Still for that read-out and setting: in the case of `CCCCn1c(SCC(N)=O)nc2ccc(N3CCOCC3)cc2c1=O` it was 4.47 µM (active). Turning to `Cn1c(-c2ccc(Br)cc2)cnc1NCc1cccnc1`, the AC50 is 12.6 µM (active).

For the molecule `COc1ccc(NS(=O)(=O)c2cc(-c3nnnn3C)ccc2OC)cc1`, the AC50 entry was “inactive”. For `Fc1cccc(F)c1C(Nc1nncs1)Nc1nncs1`, the activity, negative = inhibition is 12.3% [at 2.29 µM]. Take `O=C1CC(=O)N(CCc2ccc(F)cc2)C(=O)N1`: the AC50 entry was “inactive”. Same read-out and setting: with `COc1ccc(CNC(=O)c2csc(Cc3ccc(OC)cc3)n2)cc1` the figure was 14.1 µM (active); with `CCN1CCN(c2nc(-c3ccccn3)nc3ccccc23)CC1`, 11.2 µM (active); with `Nc1nc2n[nH]nc2c(=O)[nH]1`, “inactive”.

With `Cc1ccc(NC(=O)CSCC(=O)Nc2ccc(N3CCOCC3)c(Cl)c2)cc1`, the AC50 result was “inactive”. Same read-out and setting: in the case of `Cc1cccc(N2CCN(c3ccc(NC(=O)/C=C(/C(=O)O)c4ccccc4)cc3)CC2)c1` it was “inactive”. As for `Cc1cc(Cc2cc(C)cc(C(C)(C)C)c2O)c(O)c(Cc2cc(C)cc(C(C)(C)C)c2O)c1`, the activity, negative = inhibition was -15.6% [at 2.29 µM]. Turning to `OCc1ccc(-c2nn(Cc3ccccc3)c3ccccc23)o1`, the AC50 was 1.58 µM (active).

In the case of `COC(=O)c1[nH]c2ccc(Br)cc2c1NC(=O)CN1CCN(C2CCCCC2)CC1`, the AC50 was 12.6 µM (active). For `Cc1ccc(S(=O)(=O)N=Nc2c(O)[nH]c3cc(O)c(C(=O)O)cc23)cc1`, the activity, negative = inhibition is -15.8% [at 2.29 µM]. In the case of `O=C(c1coc2ccccc2c1=O)N1CCN(c2cccc(C(F)(F)F)c2)CC1`, the AC50 was 31.6 µM (active). On to `C=CCn1c(SCc2ccc3c(c2)OCO3)nc2scc(-c3ccco3)c2c1=O`, for which the AC50 was 2.51 µM (active). On to `CCc1cc2c(nc1CC)CCN(CC/C(C)=N/OCC[C@@H]1C=C[C@H](OC(C)=O)[C@H](COC(C)=O)O1)C2`, for which the activity, negative = inhibition was -15.5% [at 11.4 µM]. Turning to `Cc1ccc([N+](=O)[O-])cc1N=C(c1cccc([N+](=O)[O-])c1)N1CCOCC1`, the AC50 result is “inactive”. In the case of `CN(C)S(=O)(=O)c1ccc2c(c1)/C(=C/c1cc3c([nH]1)CCCC3)C(=O)N2`, the AC50 is 0.316 µM (active). As for `CCOC(=O)CCN1C(=O)[C@H]2[C@H]3[C@H](O)[C@H](O)C/C(=N/OC[C@@H](O)COCc4ccco4)[C@H]3CC[C@@H]2C1=O`, the activity, negative = inhibition was -1.05% [at 11.4 µM]. Take `O=C(O)[C@@H]1CCCNC1`: the activity, negative = inhibition is -0.55% [at 25.6 µM]. Regarding `COCCn1c(=O)c(C)nc2cnc(N3CCN(C)CC3)nc21`, the AC50 is 15.8 µM (active). With `O=C(NCCc1ccc(O)cc1)c1ccc(Cl)cc1`, the AC50 was 14.1 µM (active). Regarding `CN(C)c1ccc(-c2cncnc2Nc2ccccc2)cc1`, the AC50 is 0.398 µM (active). For `O=C(Cn1cccc1C(=O)c1ccccc1)NCc1cccs1`, the AC50 is 20 µM (active).

As to `NC(=O)C1=CN([C@@H]2O[C@@H](COP(=O)(O)OP(=O)(O)OC[C@@H]3O[C@H](n4cnc5c(N)ncnc54)[C@@H](OP(=O)(O)O)[C@@H]3O)[C@H](O)[C@@H]2O)C=CC1`, the AC50 result is “inactive”. Turning to `Cc1ccc2[nH]c3c(N4CCc5ccccc5C4)ncnc3c2c1`, the AC50 was 1.58 µM (active). The same measure, in the same setting: in the case of `CCOc1ccc(NC(=O)Cn2nnc(C(=O)NCc3ccccc3OC)c2N)cc1` it was “inactive”; in that of `CCSc1ccc2c(c1)N(CCCN1CCN(C)CC1)c1ccccc1S2`, 0.316 µM (active); in that of `COc1cc(CN2CCN(C(=O)CC(C)C)CC2)cc(OC)c1OC`, “inactive”.

With `CC(=O)c1cccc(NC=C2C(=O)OC3(CCCCC3)OC2=O)c1`, the AC50 is 3.55 µM (active). Same read-out and setting: in the case of `CC(C)OC(=O)c1cc2ccccc2oc1=O` it was 0.447 µM (active); in that of `Cc1cccc(C)c1NC(=O)C(c1ccccc1)N1CCC1=O` (centres undefined), “inactive”. For the molecule `Cc1ccc(C(C)C)n1C(=O)OC(C)(C)C`, the activity, negative = inhibition is 6.74% [at 11.4 µM]. For `COc1cc2c(cc1NC(=O)c1cc(-c3cccnc3)nc3ccc(C)cc13)oc1ccccc12`, the AC50 is 12.6 µM (active).

On to `COc1cccc(CNc2ccc3nc(-c4ccc(N)cc4)c(OC)n3n2)c1`, for which the AC50 was 39.8 µM (active). As to `c1ccc(CSc2ncnc3c2sc2nc(N4CCOCC4)c4c(c23)CCCC4)cc1`, the AC50 entry was “inactive”. As to `CCN1CCCC1CNC(=O)C(=O)Nc1ccc(OC)cc1` (centres undefined), the AC50 entry was “inactive”. Consider `CCCCCC1=C2CNC(CCC)(C(=O)OC)C=C2C(C)C1=O` (centres undefined), for which the AC50 is 31.6 µM (active). As for `COc1ccc(N2CCN(C(CNC(=O)C3CCCCC3)c3cccnc3)CC2)cc1` (centres undefined), the AC50 result is “inactive”. As for `COc1ccc(/C=N\NC(=O)C2C(=O)NCC2c2ccccc2)cc1O` (centres undefined), the AC50 result is “inactive”. As to `c1ccc(-c2nc(NCc3cccnc3)c3ccccc3n2)cc1`, the AC50 is 1.12 µM (active).
